Some test systems named below: HCT-15 colon; HT29 colon; SNB-75 CNS; SNB-19 CNS; PC-3 prostate; SK-MEL-5 melanoma; UACC-62 melanoma; LOX IMVI melanoma; SK-MEL-28 melanoma; U251 CNS.
What all share (experiment): NCI-60 one-dose screen, 48 h (100 = growth as untreated, 0 = no growth, -100 = all killed)
What all share (details): 10 µM unless noted

We go through 13 compounds from PubChem BioAssay (NCI).

This is part of a sample that, as a whole, favours compounds with a hit. Of some 83,000 tested, about 20% had one in any assay.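 Treatment: one concentration, 48 hours, 96-well format. Scoring: percent growth, with anything below 10 considered active.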 Unmarked numbers belong to inactive results. Activity calls are given as the source filed them.

For `N#CSCc1ccc(Cl)c(CSC#N)c1`, the growth with HCT-15 colon is 18%; in the assay with HT29 colon, 6.14% (active); in the assay with SNB-75 CNS, 25.4%; in the assay with SNB-19 CNS it was 61.5%; in the assay with PC-3 prostate it was 25.5%; with SK-MEL-5 melanoma, 19.8%. In addition, the growth in the assay on UACC-62 melanoma is 57.3%; in the assay on LOX IMVI melanoma it was 19.9%; in the assay on SK-MEL-28 melanoma, 68.6%.

In the case of `CC(C)c1ccc2nc3ccc(C(=O)NCCN4CCN(c5ccccc5)CC4)cn3c(=O)c2c1`, the growth in the assay on HCT-15 colon was 44.5%; with HT29 colon, 38.8%; in the assay with SNB-75 CNS it was 60.4%; in the assay on SNB-19 CNS it was 78.8%; in the assay with PC-3 prostate it was 56.3%; in the assay on SK-MEL-5 melanoma, -25.3% (active). Further, the values for the growth with UACC-62 melanoma and in the assay on SK-MEL-28 melanoma were 62% and 69.7%, respectively.

As for `O=C(Nc1ccc(F)cc1)ON=C1CCCCC1`, the growth was 97% [100 µM] in the assay on HCT-15 colon; 103% [100 µM] with HT29 colon; 85% [100 µM] in the assay on SNB-75 CNS; 94% [100 µM] with SNB-19 CNS; 102% [100 µM] in the assay on U251 CNS; 89.5% [100 µM] in the assay with PC-3 prostate. Besides, the growth is 99.6% [100 µM] in the assay with SK-MEL-5 melanoma, 54.5% [100 µM] with UACC-62 melanoma and 108% [100 µM] with SK-MEL-28 melanoma.

As for `O=C1c2ccccc2C(=O)c2sc(Nc3cccc(Cl)c3)nc21`, the growth in the assay with HCT-15 colon is -67.3% (active); in the assay with HT29 colon, 76.1%; with SNB-75 CNS it was -85.2% (active); with SNB-19 CNS, 42.8%; in the assay on PC-3 prostate, 3.03% (active); in the assay with SK-MEL-5 melanoma, -82.6% (active). Also, the growth with UACC-62 melanoma is -55.6% (active); with LOX IMVI melanoma, -69.1% (active); in the assay on SK-MEL-28 melanoma, -78.1% (active).

Consider `CNC(=O)N/N=C/c1ccc([N+](=O)[O-])o1`, for which the growth with HCT-15 colon is 107%; with HT29 colon, 102%; in the assay on SNB-75 CNS, 114%; with SNB-19 CNS, 94.9%; in the assay with PC-3 prostate it was 92.7%; with SK-MEL-5 melanoma, 98.6%. Further, the growth in the assay on UACC-62 melanoma is 88.9%; in the assay with LOX IMVI melanoma it was 89.1%; with SK-MEL-28 melanoma it was 111%.

For `NC(N)=N/N=C/c1ccc([N+](=O)[O-])o1`, the growth in the assay with HCT-15 colon was 68.1%; in the assay with HT29 colon, 33.2%; in the assay with SNB-75 CNS it was 106%; in the assay with SNB-19 CNS, 99.9%; with U251 CNS it was 80.8%; with PC-3 prostate, 90%. Further, the growth in the assay on SK-MEL-5 melanoma is 90.4%; in the assay with UACC-62 melanoma, 92.9%; with LOX IMVI melanoma, 82.1%; in the assay with SK-MEL-28 melanoma it was 114%.

With `OC(CNc1ccnc2cc(Cl)ccc12)CNc1ccnc2cc(Cl)ccc12`, the growth in the assay on HCT-15 colon was 97%; in the assay on HT29 colon it was 7.67% (active); in the assay with SNB-75 CNS, 31.8%; with SNB-19 CNS, 41.3%; in the assay with U251 CNS, 3.22% (active); in the assay with PC-3 prostate, 69.7%. Besides, the growth was 53.7% with SK-MEL-5 melanoma, 88.3% in the assay on UACC-62 melanoma, -79.2% (active) in the assay on LOX IMVI melanoma and -82.7% (active) in the assay on SK-MEL-28 melanoma.

For the compound `CCN1/C(=C\c2cc[n+](CC)c3ccccc23)C=Cc2ccccc21`, the growth was 29.7% with HCT-15 colon; 8.56% (active) in the assay on HT29 colon; 14.3% with SNB-75 CNS; 17.1% in the assay with SNB-19 CNS; 17% in the assay on U251 CNS; 11.4% with PC-3 prostate. The growth with SK-MEL-5 melanoma was -74.4% (active); in the assay with UACC-62 melanoma it was -21.4% (active); in the assay with SK-MEL-28 melanoma it was 3% (active).

On to `CN(C)c1ccc(C(=C2C=CC(=[N+](C)C)C=C2)c2ccc(N(C)C)cc2)cc1` (tested in a mixture with another compound), for which the growth with HCT-15 colon was -74.7% (active); in the assay with HT29 colon it was -87.3% (active); in the assay on SNB-75 CNS, -97.3% (active); in the assay with SNB-19 CNS, -99.1% (active); with U251 CNS, -95.8% (active); with PC-3 prostate, -38% (active). Moreover, the growth is -99.3% (active) in the assay with SK-MEL-5 melanoma, -64.4% (active) in the assay with UACC-62 melanoma and -87% (active) in the assay on SK-MEL-28 melanoma.

Consider `CCOC(=O)c1c(C)[nH]c(CO)c1C`, for which the growth was 106% in the assay with HCT-15 colon; 96.4% in the assay with HT29 colon; 101% with SNB-75 CNS; 98.4% in the assay with SNB-19 CNS; 99% with U251 CNS; 98.1% in the assay on PC-3 prostate. The growth was 99.1% with SK-MEL-5 melanoma, 93.4% in the assay on UACC-62 melanoma and 103% in the assay on SK-MEL-28 melanoma.

Consider `O=C1c2ccccc2C(=O)c2sc(Nc3ccc(Cl)cc3)nc21`, for which the growth in the assay on HCT-15 colon was -68.7% (active); with HT29 colon, 92.5%; in the assay on SNB-75 CNS it was 33.1%; in the assay with SNB-19 CNS it was 79.5%; with U251 CNS, 4.35% (active); with PC-3 prostate, 2.24% (active). In addition, the results for the growth in the assay with SK-MEL-5 melanoma, in the assay with UACC-62 melanoma and in the assay on SK-MEL-28 melanoma were 13%, 18.4% and -9.35% (active), respectively.

Turning to `Cc1ccnc(NC(c2ccccc2)c2ccc3cccnc3c2O)c1` (configuration not stated), the growth with HCT-15 colon was 27.9%; in the assay on HT29 colon, 43.1%; in the assay with SNB-75 CNS, 52.2%; with SNB-19 CNS, 40.3%; in the assay on PC-3 prostate it was 35.3%; with SK-MEL-5 melanoma it was 39.4%. The growth in the assay with UACC-62 melanoma was 26.3%; in the assay with LOX IMVI melanoma it was 28.1%; in the assay on SK-MEL-28 melanoma it was 47%.

On to `CCC(CCCN(CC)CCc1ccccc1)OC(=O)c1cc(OC)c(OC)c(OC)c1` (configuration not stated), for which the growth in the assay on HCT-15 colon is 89.8%; in the assay on HT29 colon, 57.3%; in the assay on SNB-75 CNS, 65.3%; in the assay with SNB-19 CNS it was 92.3%; with PC-3 prostate, 82.4%; in the assay with SK-MEL-5 melanoma it was 91.3%. The growth is 90.7% in the assay on UACC-62 melanoma and 98.5% with SK-MEL-28 melanoma.
